Measured values reported in PubChem BioAssay (EPA / NIEHS).
Results filed as inconclusive are left out. Active and inactive are the calls of the source. The calls were made as follows, unless noted: active = hit-call score of the fitted dose curve at least 0.9, where 1 is the maximum; inconclusive = response in the unintended direction; inactive = score below 0.9.

Experiments:
[1] = target: Bile acid receptor (Homo sapiens) (UniProt Q96RI1); experiment: ATG_IR1_CIS: Attagene CIS-FACTORIAL HepG2 Assay for human Nuclear Receptor Subfamily 1 Group H Member 4 (NR1H4), IR1 submotif (AID 2282946; active = hit-call score of the fitted dose curve at least 0.9, where 1 is the maximum; inactive = score below 0.9); details: IR1 reporter transcription, actives raise or lower the signal
Outline: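 HepG2 cells transiently transfected with multiplexed cis-element reporter units read endogenous transcription factor activity. After 24 h compound exposure, reporter mRNA was quantified by RT-PCR, fluorescent labelling, HpaI digestion and capillary electrophoresis; bidirectional fitting versus DMSO baseline.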

[2] = target: human Peroxisome Proliferator-activated Receptor alpha (PPARa), PPARA (gene 5465) (UniProt Q07869); experiment: ATG_PPARa_TRANS: Attagene TRANS-FACTORIAL HepG2 Assay for human Peroxisome Proliferator-activated Receptor alpha (PPARa) (AID 2283001)
Outline: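 Reporter transcripts quantified by RT-PCR plus capillary electrophoresis after 24 h treatment, fitted upward relative to DMSO. Cells: human HepG2 transiently carrying multiple GAL4-UAS reporter units driven by NR-Gal4 chimeras.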

[3] = target: human Peroxisome Proliferator-activated Receptor delta (PPARd), PPARD (gene 5467) (UniProt Q03181); experiment: ATG_PPARd_TRANS: Attagene TRANS-FACTORIAL HepG2 Assay for human Peroxisome Proliferator-activated Receptor delta (PPARd) (AID 2283002)
Outline: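 Read-out is induced reporter mRNA, quantified by RT-PCR with fluorescent labelling and capillary electrophoresis after 24 h dosing. Cells are HepG2 transiently carrying multiple GAL4-UAS reporter units driven by exogenous NR-GAL4 chimeras; DMSO serves as baseline.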

[4] = target: human Vitamin D Receptor (VDR), VDR (gene 7421) (UniProt P11473); experiment: ATG_VDR_TRANS: Attagene TRANS-FACTORIAL HepG2 Assay for human Vitamin D Receptor (VDR) (AID 2283022)
Outline: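 Steps: transfect HepG2 with GAL4-UAS-driven reporter constructs; dose compounds 24 h; isolate RNA, reverse-transcribe, PCR-amplify with 6-FAM-labelled primer extension and HpaI digestion; quantify fragments by capillary electrophoresis relative to DMSO.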

[5] = ATG_GAL4_TRANS: Attagene TRANS-FACTORIAL HepG2 Assay for GAL4 (Internal Marker) (AID 2282976); details: HepG2 Attagene TRANS GAL4 internal marker reporter
Outline: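 First, HepG2 cells were transfected with reporter units under GAL4-UAS control. Next, they were treated with chemical for 24 h. Finally, RNA was reverse-transcribed, PCR-amplified, FAM-labelled and resolved by capillary electrophoresis, with induction scored against DMSO.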

[6] = target: Oxysterols receptor LXR-beta (Homo sapiens) (UniProt P55055); experiment: ATG_LXRb_TRANS: Attagene TRANS-FACTORIAL HepG2 Assay for human Liver X Receptor beta (LXRb) (AID 2282981); details: HepG2 Attagene TRANS GAL4-LXRb reporter, mRNA
Outline: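 After 24 h chemical treatment of transfected HepG2 cells carrying exogenous NR-Gal4 chimeras, reporter mRNA was quantified by fluorescent RT-PCR and capillary electrophoresis; activity taken as increase over DMSO controls.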

[7] = target: human RAR-related Orphan Receptor beta (RORb), RORB (gene 6096) (UniProt Q92753); experiment: ATG_RORb_TRANS: Attagene TRANS-FACTORIAL HepG2 Assay for human RAR-related Orphan Receptor beta (RORb) (AID 2283010)
Outline: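 Transfect HepG2 with multiple GAL4-UAS reporter transcription units; dose chemicals for 24 h; isolate RNA, reverse-transcribe and PCR-amplify reporter sequences; label, digest and resolve fragments by capillary electrophoresis; fit increases relative to DMSO.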

[8] = target: human Thyroid Receptor alpha (THRa1), THRA (gene 7067) (UniProt P10827); experiment: ATG_THRa1_TRANS: Attagene TRANS-FACTORIAL HepG2 Assay for human Thyroid Receptor alpha (THRa1) (AID 2283014)
Outline: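 Reporter transcript induction, read by capillary electrophoresis of 6-FAM-labelled RT-PCR products, reflects activity of a transfected THRa1-Gal4 fusion in HepG2 liver cells. Cells were dosed for 24 h; activity was fitted in the positive direction against DMSO.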

[9] = TOX21_p53_BLA_p2_viability: Viability Assessment in the Tox21 HCT-116 p53 Agonism Beta-lactamase Assay, Phase 2 (AID 2283591);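 also: compound exposure lasted 16 h at 37 °C; actives lower the ATP signal meaning cytotoxicity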
Outline: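 Cytotoxicity readout: CellTiter-Glo ATP luminescence, 30 min at room temperature, after the beta-lactamase read. Cells were HCT116 exposed 16 h at 37C to compounds pin-transferred at 217-fold dilution from DMSO stocks.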

[10] = TOX21_p53_BLA_p3_viability: Viability Assessment in the Tox21 HCT-116 p53 Agonism Beta-lactamase Assay, Phase 3 (AID 2283593);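 also: cells exposed to compound for 16 h before reading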
Outline: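 Cellular ATP was quantified by CellTiter-Glo luminescence, read after 30 min at room temperature. Beforehand, HCT116 cells (4000/well) received compound 5 h post-seeding, 217-fold diluted from DMSO, then incubated 16 h at 37C.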

[11] = TOX21_p53_BLA_p4_viability: Viability Assessment in the Tox21 HCT-116 p53 Agonism Beta-lactamase Assay, Phase 4 (AID 2283597);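 also: hits lower the luminescence signal meaning cytotoxicity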
Outline: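 Readout: ATP luminescence (CellTiter-Glo), measured 30 min after reagent addition at RT. The reagent followed a 2 h CCF4-AM incubation, and the cells had been exposed to compound for 16 h at 37C.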

[12] = CCTE_Harrill_HTTr_Apoptosis_MCF7: CCTE's 6-hour Apoptosis Assessment for the High-Throughput Transcriptomics (HTTr) Platform, in MCF-7 cells cultured in DMEM + 10% fetal bovine serum, Harrill Lab (AID 2284011; active = hit-call score of the fitted dose curve at least 0.9, where 1 is the maximum; inactive = score below 0.9)
Outline: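 MCF-7 (DMEM + 10% FBS), 384-well; 8-pt dilution series, 6 h chemical exposure; caspase-3/7 activation via CellEvent Caspase 3/7 Green, HCI; bidirectional fit vs DMSO.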

[13] = target: Glucocorticoid receptor (Homo sapiens) (UniProt P04150); experiment: ATG_GR_TRANS: Attagene TRANS-FACTORIAL HepG2 Assay for human Glucocorticoid Receptor (GR) (AID 2282978); details: HepG2 Attagene TRANS GR reporter, mRNA transcription;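 also: activators score as hits since higher reporter transcript over DMSO is fitted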
Outline: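 HepG2 cells transiently transfected with multiplexed reporter units in which chimeric NR-GAL4 proteins drive GAL4-UAS reporters; 24 h compound exposure. Reporter mRNA measured by RT-PCR, 6-FAM labelling, HpaI digestion and capillary electrophoresis; gain-of-signal fitted versus DMSO.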

[14] = ATG_M_32_TRANS: Attagene TRANS-FACTORIAL HepG2 Assay for M32 Transcription Factor (Internal Marker) (AID 2282984); details: HepG2 Attagene TRANS M32 internal marker reporter;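 also: transcript level of a background control reporter unit measured by RT-PCR and capillary electrophoresis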
Outline: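 Internal background reporter in transfected HepG2: after 24 h chemical exposure, RNA reverse-transcribed, reporter cDNA amplified, fluorescently labelled and HpaI-cut, then sized by capillary electrophoresis. Gain of signal fitted against DMSO control.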

[15] = target: Retinoic acid receptor alpha (Homo sapiens) (UniProt P10276); experiment: ATG_DR5_RAR_CIS: Attagene CIS-FACTORIAL HepG2 Assay for human Retinoic Acid Receptor Alpha (RARE), DR5 submotif (AID 2282934; active = hit-call score of the fitted dose curve at least 0.9, where 1 is the maximum; inactive = score below 0.9); details: HepG2 Attagene cis-factorial RARE DR5 reporter, mRNA; actives raise or lower the signal
Outline: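 Reporter transcripts from a DR5-regulated unit, measured via RT-PCR plus capillary electrophoresis, reflect endogenous RAR activity in transiently transfected human HepG2 liver cells. Exposure lasted 24 h; gain or loss of signal scored against DMSO.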

[16] = target: Nuclear receptor subfamily 1 group I member 3 (Homo sapiens) (UniProt Q14994); experiment: ATG_CAR_TRANS: Attagene TRANS-FACTORIAL HepG2 Assay for human Constitutive Androstane Receptor (CAR) (AID 2282969); details: HepG2 Attagene TRANS-FACTORIAL CAR reporter;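 also: activators raise reporter mRNA above DMSO so AC50 marks induction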
Outline: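 Signal is reporter mRNA induction relative to DMSO, measured 24 h after dosing by RT-PCR with fluorescent primer extension and capillary electrophoresis. Human HepG2 liver cells carried transiently transfected chimeric NR-Gal4/GAL4-UAS reporter constructs.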

[17] = target: Nuclear receptor subfamily 4 group A member 2 (Homo sapiens) (UniProt P43354); experiment: ATG_NURR1_TRANS: Attagene TRANS-FACTORIAL HepG2 Assay for human Nuclear Receptor Related Protein 1 (NURR1) (AID 2282985); details: HepG2 Attagene TRANS reporter, mRNA readout
Outline: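 Reporter transcript induction, measured by RT-PCR with fluorescent labelling, HpaI digestion and capillary electrophoresis, after 24 hr dosing of human HepG2 cells transiently expressing an exogenous NR-Gal4 fusion with GAL4-UAS-driven reporters; DMSO as baseline.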

[18] = target: Peroxisome proliferator-activated receptor gamma (Homo sapiens) (UniProt P37231); experiment: ATG_PPARg_TRANS: Attagene TRANS-FACTORIAL HepG2 Assay for human Peroxisome Proliferator-activated Receptor-gamma (PPARg) (AID 2283007)
Outline: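 HepG2 cells transiently transfected with multiplexed GAL4-UAS reporter units and exogenous chimeric NR-Gal4 proteins; reporter mRNA quantified after 24 h compound exposure by RT-PCR, fluorescent labelling, HpaI digestion and capillary electrophoresis; gain-of-signal fitted versus DMSO baseline.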

Measured: outcome

human Peroxisome Proliferator-activated Receptor alpha (PPARa), PPARA (gene 5465), sequence (Q07869 whole entry, looked up, the tested form may be a part): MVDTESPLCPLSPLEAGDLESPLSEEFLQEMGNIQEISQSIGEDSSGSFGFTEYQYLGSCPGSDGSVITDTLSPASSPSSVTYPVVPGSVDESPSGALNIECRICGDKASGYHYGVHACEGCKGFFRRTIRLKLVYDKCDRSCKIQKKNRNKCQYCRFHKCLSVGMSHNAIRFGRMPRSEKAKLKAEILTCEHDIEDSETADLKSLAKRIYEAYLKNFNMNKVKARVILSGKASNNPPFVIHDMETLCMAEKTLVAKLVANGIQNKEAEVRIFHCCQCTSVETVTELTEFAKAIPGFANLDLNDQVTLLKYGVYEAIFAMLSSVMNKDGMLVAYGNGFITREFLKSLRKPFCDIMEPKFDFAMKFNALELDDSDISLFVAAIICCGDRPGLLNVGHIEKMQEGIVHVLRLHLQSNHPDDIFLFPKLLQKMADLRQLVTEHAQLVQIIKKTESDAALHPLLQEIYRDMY
Retinoic acid receptor alpha (Homo sapiens), sequence (P10276 whole entry, looked up): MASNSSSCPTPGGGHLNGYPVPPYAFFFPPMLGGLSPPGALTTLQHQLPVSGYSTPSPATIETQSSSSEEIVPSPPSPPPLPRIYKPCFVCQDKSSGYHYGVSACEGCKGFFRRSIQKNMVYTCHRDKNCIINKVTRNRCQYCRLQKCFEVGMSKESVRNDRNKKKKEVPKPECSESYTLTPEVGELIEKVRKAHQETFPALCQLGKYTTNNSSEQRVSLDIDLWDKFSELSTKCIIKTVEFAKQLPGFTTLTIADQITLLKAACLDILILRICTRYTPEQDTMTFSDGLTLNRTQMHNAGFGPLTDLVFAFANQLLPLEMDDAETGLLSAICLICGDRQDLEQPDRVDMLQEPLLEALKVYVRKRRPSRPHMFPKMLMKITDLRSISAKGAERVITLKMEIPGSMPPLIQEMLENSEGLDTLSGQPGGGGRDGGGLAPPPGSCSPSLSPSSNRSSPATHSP
human Peroxisome Proliferator-activated Receptor delta (PPARd), PPARD (gene 5467), sequence (Q03181 whole entry, looked up, the tested form may be a part): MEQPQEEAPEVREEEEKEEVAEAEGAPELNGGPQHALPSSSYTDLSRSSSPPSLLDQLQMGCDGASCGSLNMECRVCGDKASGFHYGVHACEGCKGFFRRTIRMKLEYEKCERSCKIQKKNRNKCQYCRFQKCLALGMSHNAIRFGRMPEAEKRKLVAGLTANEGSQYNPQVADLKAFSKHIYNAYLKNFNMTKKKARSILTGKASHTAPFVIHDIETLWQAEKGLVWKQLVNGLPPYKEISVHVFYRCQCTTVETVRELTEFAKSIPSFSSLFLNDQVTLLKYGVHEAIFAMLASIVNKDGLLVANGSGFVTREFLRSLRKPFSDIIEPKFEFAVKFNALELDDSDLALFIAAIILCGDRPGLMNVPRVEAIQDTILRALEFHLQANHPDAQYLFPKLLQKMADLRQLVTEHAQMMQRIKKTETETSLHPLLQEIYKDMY
Oxysterols receptor LXR-beta (Homo sapiens), sequence (P55055 whole entry, looked up, the tested form may be a part): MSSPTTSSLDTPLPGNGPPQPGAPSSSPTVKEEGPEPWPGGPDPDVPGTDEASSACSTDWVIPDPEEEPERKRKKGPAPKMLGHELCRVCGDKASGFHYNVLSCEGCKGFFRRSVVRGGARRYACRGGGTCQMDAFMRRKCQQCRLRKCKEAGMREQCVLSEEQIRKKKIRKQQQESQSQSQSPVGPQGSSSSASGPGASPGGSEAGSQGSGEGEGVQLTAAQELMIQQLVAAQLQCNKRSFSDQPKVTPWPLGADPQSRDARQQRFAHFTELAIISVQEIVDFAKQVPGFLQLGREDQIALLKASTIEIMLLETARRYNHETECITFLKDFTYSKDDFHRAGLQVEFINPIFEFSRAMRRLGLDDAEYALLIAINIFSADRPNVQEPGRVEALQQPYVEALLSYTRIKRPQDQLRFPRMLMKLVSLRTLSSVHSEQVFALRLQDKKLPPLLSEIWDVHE
human Thyroid Receptor alpha (THRa1), THRA (gene 7067), sequence (P10827 whole entry, looked up, the tested form may be a part): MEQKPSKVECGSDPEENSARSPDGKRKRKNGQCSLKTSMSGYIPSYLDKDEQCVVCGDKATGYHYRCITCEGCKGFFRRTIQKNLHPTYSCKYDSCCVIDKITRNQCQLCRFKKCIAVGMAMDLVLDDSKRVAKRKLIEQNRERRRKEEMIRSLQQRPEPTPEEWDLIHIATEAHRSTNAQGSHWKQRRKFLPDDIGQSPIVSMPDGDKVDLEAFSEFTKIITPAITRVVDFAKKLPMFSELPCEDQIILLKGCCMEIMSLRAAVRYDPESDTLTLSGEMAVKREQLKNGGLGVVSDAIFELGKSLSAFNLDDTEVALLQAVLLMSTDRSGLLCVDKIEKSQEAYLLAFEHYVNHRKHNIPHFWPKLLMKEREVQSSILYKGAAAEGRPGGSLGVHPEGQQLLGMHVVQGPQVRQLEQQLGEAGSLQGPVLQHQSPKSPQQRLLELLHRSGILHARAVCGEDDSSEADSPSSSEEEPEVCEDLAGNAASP
human RAR-related Orphan Receptor beta (RORb), RORB (gene 6096), sequence (Q92753 whole entry, looked up, the tested form may be a part): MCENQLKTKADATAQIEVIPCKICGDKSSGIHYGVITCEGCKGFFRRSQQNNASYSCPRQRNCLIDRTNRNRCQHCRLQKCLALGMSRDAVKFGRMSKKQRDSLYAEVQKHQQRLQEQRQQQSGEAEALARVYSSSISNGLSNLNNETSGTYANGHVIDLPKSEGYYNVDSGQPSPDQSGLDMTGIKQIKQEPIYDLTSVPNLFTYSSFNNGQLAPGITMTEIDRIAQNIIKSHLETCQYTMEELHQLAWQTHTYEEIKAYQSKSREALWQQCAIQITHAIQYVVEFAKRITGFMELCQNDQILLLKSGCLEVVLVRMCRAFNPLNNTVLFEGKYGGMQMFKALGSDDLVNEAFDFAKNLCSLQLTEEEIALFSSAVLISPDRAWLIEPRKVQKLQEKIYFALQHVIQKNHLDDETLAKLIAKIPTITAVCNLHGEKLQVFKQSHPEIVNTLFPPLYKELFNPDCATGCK
human Vitamin D Receptor (VDR), VDR (gene 7421), sequence (P11473 whole entry, looked up, the tested form may be a part): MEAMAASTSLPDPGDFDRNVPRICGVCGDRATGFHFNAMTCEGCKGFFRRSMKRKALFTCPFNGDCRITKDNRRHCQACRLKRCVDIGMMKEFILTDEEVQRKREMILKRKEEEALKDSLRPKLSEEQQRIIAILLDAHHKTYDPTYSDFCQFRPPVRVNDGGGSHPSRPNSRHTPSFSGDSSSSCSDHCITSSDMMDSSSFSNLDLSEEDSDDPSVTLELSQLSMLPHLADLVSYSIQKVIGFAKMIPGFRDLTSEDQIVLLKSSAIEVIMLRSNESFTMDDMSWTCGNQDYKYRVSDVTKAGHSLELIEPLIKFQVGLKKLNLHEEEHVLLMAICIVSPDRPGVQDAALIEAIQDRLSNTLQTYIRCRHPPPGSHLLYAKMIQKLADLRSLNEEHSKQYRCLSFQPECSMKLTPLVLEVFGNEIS
Glucocorticoid receptor (Homo sapiens), sequence (P04150 whole entry, looked up, the tested form may be a part): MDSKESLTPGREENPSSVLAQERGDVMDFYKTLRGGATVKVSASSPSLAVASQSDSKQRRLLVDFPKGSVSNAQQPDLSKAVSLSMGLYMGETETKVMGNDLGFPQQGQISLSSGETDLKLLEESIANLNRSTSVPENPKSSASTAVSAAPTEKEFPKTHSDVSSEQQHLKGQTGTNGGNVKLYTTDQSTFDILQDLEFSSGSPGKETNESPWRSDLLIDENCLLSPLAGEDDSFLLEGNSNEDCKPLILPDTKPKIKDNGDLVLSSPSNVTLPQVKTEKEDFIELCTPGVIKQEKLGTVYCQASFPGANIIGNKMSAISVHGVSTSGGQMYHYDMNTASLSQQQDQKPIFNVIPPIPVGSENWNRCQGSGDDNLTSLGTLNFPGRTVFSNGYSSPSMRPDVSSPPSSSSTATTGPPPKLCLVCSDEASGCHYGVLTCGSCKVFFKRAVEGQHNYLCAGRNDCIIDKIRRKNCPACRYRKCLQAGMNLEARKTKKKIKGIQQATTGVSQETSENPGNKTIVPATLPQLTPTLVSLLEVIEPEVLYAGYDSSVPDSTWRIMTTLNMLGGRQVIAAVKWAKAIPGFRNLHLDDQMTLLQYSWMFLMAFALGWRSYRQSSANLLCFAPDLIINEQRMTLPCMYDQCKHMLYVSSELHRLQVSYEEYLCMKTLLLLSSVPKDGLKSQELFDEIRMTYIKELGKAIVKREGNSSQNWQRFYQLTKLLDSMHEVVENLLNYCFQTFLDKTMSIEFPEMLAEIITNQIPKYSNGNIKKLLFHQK
Bile acid receptor (Homo sapiens), sequence (Q96RI1 whole entry, looked up): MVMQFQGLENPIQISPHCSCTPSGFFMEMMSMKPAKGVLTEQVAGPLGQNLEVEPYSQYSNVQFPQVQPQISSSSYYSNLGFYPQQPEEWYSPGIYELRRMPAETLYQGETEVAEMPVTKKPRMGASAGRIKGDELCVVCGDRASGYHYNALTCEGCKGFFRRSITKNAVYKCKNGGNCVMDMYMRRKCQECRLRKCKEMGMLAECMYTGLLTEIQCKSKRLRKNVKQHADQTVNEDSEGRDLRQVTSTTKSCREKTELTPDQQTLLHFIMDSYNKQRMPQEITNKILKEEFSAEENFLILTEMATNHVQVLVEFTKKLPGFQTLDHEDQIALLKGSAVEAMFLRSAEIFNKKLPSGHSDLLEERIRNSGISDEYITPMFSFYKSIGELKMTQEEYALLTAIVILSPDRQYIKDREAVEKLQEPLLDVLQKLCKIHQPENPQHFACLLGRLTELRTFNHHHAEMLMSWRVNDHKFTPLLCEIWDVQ
Peroxisome proliferator-activated receptor gamma (Homo sapiens), sequence (P37231 whole entry, looked up, the tested form may be a part): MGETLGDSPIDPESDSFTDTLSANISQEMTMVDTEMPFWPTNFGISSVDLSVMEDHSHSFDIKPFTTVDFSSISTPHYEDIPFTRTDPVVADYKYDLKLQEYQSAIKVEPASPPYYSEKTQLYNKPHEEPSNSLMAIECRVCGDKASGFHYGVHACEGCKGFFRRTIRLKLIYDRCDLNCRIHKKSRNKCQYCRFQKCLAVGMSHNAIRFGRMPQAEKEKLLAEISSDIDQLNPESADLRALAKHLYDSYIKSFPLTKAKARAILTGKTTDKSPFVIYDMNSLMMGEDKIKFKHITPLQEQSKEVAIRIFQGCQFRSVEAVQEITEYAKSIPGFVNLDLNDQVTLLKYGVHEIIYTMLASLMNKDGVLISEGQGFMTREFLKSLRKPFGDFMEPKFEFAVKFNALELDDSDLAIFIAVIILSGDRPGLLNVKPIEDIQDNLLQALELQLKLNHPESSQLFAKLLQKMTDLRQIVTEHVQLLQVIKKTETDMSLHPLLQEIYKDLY

CC(C)C(=O)Cl
inactive: [1] | [2] | [3] | [4]

CCC[N+](=O)[O-]
not listed: [2] | [13] | [14] | [15] | [16] | [17] | [18]
inactive: all other assays above

COc1ccc(CO)cc1
not listed: [4] | [10] | [11] | [15] | [16] | [17] | [18]
inactive: all other assays above

S=c1[nH]c2ccccc2[nH]1
inactive: [15] | [16] | [5] | [17] | [2] | [18] | [9] | [10] | [11]

CCOC(=O)NC(=S)Nc1ccccc1NC(=S)NC(=O)OCC
not listed: [1] | [5] | [6] | [9] | [14] | [16]
inactive: all other assays above

O=S(=O)(O)O
inactive: [6] | [17] | [2] | [8] | [12]

CN(C)N
inactive: [15] | [5] | [13] | [6] | [14] | [2] | [4] | [10] | [12]
